Measured values: PMC5540273 (PLoS ONE, 2017)

Each compound was assayed on TESK1. Conditions: concentration: 1 μM,replicates: in singlicate; n = 1.
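Note: KINOMEscan kinase panel screen.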

| SMILES | %Inh [%] |
| --- | --- |
| CN(c1cccc(CNc2nc(Nc3ccc4c(c3)CC(=O)N4)ncc2C(F)(F)F)c1)S(C)(=O)=O | 0 |
| CC(=O)Nc1ccc(-c2cc3ncnc(SCC(=O)O)c3s2)cc1 | 6 |
| COc1cccc(OC)c1C(=O)Nc1cccc(-c2nn3ccccc3c2-c2ccnc(Nc3cccc(F)c3)n2)c1 [GSK361065] | 1 |
| CC(C(=O)NC1CCN(c2ccnc(Nc3ccc(F)cc3)n2)C1)c1ccc(Cl)cc1 (centres unmarked) [GSK1379713] | 26 |
| Cc1ccc(CC(=O)N2CCc3cc(-c4cn(C)c5ncnc(N)c45)ccc32)cc1 [GSK2634758] | 36 |
| Cl.Nc1n[nH]c2cc(-c3ccccn3)ccc12 [GSK2189892] | 22 |
| Cl.c1ccc(Oc2ccc(Nc3ccnc4cc(-c5ccc(CN6CCNCC6)o5)ccc34)cc2)nc1 [GW567142] | 0 |
| c1ccc(Oc2ccc(Nc3ccnc4ccc(-c5ccccn5)cc34)cc2)cc1 [GW407034] | 29 |
| COc1cccc(C2=C(Nc3cccc(Cl)c3)C(=O)NC2=O)c1 [SB-341556] | 17 |
| C[C@@H](Oc1cc(-n2cnc3cc(-c4cnn(C)c4)ccc32)sc1C(N)=O)c1ccccc1Cl [GSK580432] | 37 |
| O=C(Nc1n[nH]c2cc(-c3ccco3)ccc12)C1CC1 [SB-737447] | 0 |
| COc1cc2nccc(Nc3ccc(Oc4ccccc4)cc3)c2cc1OC.Cl [GI261656] | 5 |
| CN(c1ccccc1CNc1nc(Nc2ccc3c(c2)CC(=O)N3)ncc1C(F)(F)F)S(C)(=O)=O | 0 |
| N#Cc1cccc(C(=O)NC2CCN(c3ccnc(Nc4ccc(F)cc4)n3)C2)c1 (centres unmarked) [GSK1379708] | 13 |
| COc1cccc(CNC(=O)NC2CCN(c3ccnc(Nc4cc(OC)c(OC)c(OC)c4)n3)C2)c1 (centres unmarked) [GSK1379765] | 40 |
| Cc1ccc2c(-c3ccnc(Nc4ccc(C(F)(F)F)cc4)n3)cnn2n1 [GW819776] | 0 |
| O=C(Nc1ccc(Oc2ccc3nc(NC(=O)C4CC4)cn3n2)c(F)c1)c1cccn(-c2ccccc2)c1=O | 17 |
| CS(=O)(=O)Nc1ccc(-c2ccnc3[nH]ccc23)cc1 [GSK993273] | 4 |
| CNC(=O)c1ccccc1Nc1nc(Nc2cccc(CS(C)(=O)=O)c2)ncc1C.O=CO [GSK1520489] | 64 |

| SMILES | %Inh [%] |
| --- | --- |
| O=C(Nc1cccc(C(F)(F)F)c1)c1cccc(Oc2ccc3nccn3n2)c1 | 7 |
| COC(=O)Nc1nc2cc(Oc3ccc(NC(=O)Nc4cc(C(F)(F)F)ccc4Cl)cc3)ccc2[nH]1.Cl [GW697465] | 7 |
| CC(C)c1nc(-c2cccc(NS(=O)(=O)c3ccccc3)c2)c(-c2ccnc(Nc3ccc4c(c3)CN(C)CC4)n2)s1 [GSK1649598] | 97.5 |
| CC(=O)Nc1nc2cnc(Nc3cc(NC(=O)c4cccc(CC(C)(C)C#N)c4)ccc3C)nc2s1 | 0 |
| CCn1c(-c2nonc2N)nc2cncc(CNC3CCNCC3)c21.Cl [SB-747651] | 20 |
| CC(C)S(=O)(=O)N1CCN(Cc2ccc3c(c2)nc(NC(=O)c2ccsc2)n3C[C@H](O)c2ccccc2)CC1 [GW635815] | 37 |
| COc1cc2ncn(-c3cc(OCC4CCCCC4)c(C(N)=O)s3)c2cc1OC [GSK204559] | 18 |
| NC(=O)c1ccc(-c2cc3ncnc(SCC(=O)O)c3s2)cc1 | 6 |
| COc1ccc(Nc2nccc(N3CCC(NC(=O)c4cccc(C#N)c4)C3)n2)cc1 (centres unmarked) [GSK1379730] | 46 |
| CCOC(=O)N1CCC(n2cnc(-c3ccc(F)cc3)c2-c2ccnc(N)n2)CC1 [SB-219952] | 12 |
| CCN1CCN(CCCC(=O)Nc2n[nH]c3nc(-c4ccc(O)cc4)c(Br)cc23)CC1 [SB-731579] | 0 |
| CC(=O)c1c(-c2ccncc2)[nH]c(-c2ccncc2)c1C [GW493036] | 25 |
| O=c1[nH]cc(-c2ccc(O)cc2)c2sc(-c3ccncc3)cc12 [GSK1033723] | 0 |
| C[C@@H]1CCN(C(=O)N2CCCC2)C[C@@H]1N(C)c1ncnc2[nH]ccc12 | 16 |
| CCn1c(-c2nonc2N)nc2cncc(Br)c21 [SB-738004] | 19 |
| Cc1n[nH]c2cc(Nc3ccnc(Nc4cccc(CN5CCOCC5)c4)n3)ccc12 [GW682569] | 27 |
| O=C(NOCC1CC1)c1cc(Br)c(F)c(F)c1Nc1ccc(I)cc1Cl | 0 |
| Cn1cc(-c2cccc3c(N)c(C(N)=O)nnc23)cn1 | 0 |

The compounds below were run on TGFBR1. Conditions: concentration: 1 μM,replicates: in singlicate; n = 1.

| SMILES | %Inh [%] |
| --- | --- |
| CN(c1cccc(CNc2nc(Nc3ccc4c(c3)CC(=O)N4)ncc2C(F)(F)F)c1)S(C)(=O)=O | 0 |
| CC(=O)Nc1ccc(-c2cc3ncnc(SCC(=O)O)c3s2)cc1 | 7 |
| COc1cccc(OC)c1C(=O)Nc1cccc(-c2nn3ccccc3c2-c2ccnc(Nc3cccc(F)c3)n2)c1 [GSK361065] | 0 |
| CC(C(=O)NC1CCN(c2ccnc(Nc3ccc(F)cc3)n2)C1)c1ccc(Cl)cc1 (centres unmarked) [GSK1379713] | 0 |
| Cc1ccc(CC(=O)N2CCc3cc(-c4cn(C)c5ncnc(N)c45)ccc32)cc1 [GSK2634758] | 0 |
| Cl.Nc1n[nH]c2cc(-c3ccccn3)ccc12 [GSK2189892] | 0 |
| Cl.c1ccc(Oc2ccc(Nc3ccnc4cc(-c5ccc(CN6CCNCC6)o5)ccc34)cc2)nc1 [GW567142] | 21 |
| c1ccc(Oc2ccc(Nc3ccnc4ccc(-c5ccccn5)cc34)cc2)cc1 [GW407034] | 10 |
| COc1cccc(C2=C(Nc3cccc(Cl)c3)C(=O)NC2=O)c1 [SB-341556] | 12 |
| C[C@@H](Oc1cc(-n2cnc3cc(-c4cnn(C)c4)ccc32)sc1C(N)=O)c1ccccc1Cl [GSK580432] | 0 |
| O=C(Nc1n[nH]c2cc(-c3ccco3)ccc12)C1CC1 [SB-737447] | 6 |
| COc1cc2nccc(Nc3ccc(Oc4ccccc4)cc3)c2cc1OC.Cl [GI261656] | 2 |
| CN(c1ccccc1CNc1nc(Nc2ccc3c(c2)CC(=O)N3)ncc1C(F)(F)F)S(C)(=O)=O | 0 |
| N#Cc1cccc(C(=O)NC2CCN(c3ccnc(Nc4ccc(F)cc4)n3)C2)c1 (centres unmarked) [GSK1379708] | 4 |
| COc1cccc(CNC(=O)NC2CCN(c3ccnc(Nc4cc(OC)c(OC)c(OC)c4)n3)C2)c1 (centres unmarked) [GSK1379765] | 24 |
| Cc1ccc2c(-c3ccnc(Nc4ccc(C(F)(F)F)cc4)n3)cnn2n1 [GW819776] | 21 |
| O=C(Nc1ccc(Oc2ccc3nc(NC(=O)C4CC4)cn3n2)c(F)c1)c1cccn(-c2ccccc2)c1=O | 9 |
| CS(=O)(=O)Nc1ccc(-c2ccnc3[nH]ccc23)cc1 [GSK993273] | 0 |
| CNC(=O)c1ccccc1Nc1nc(Nc2cccc(CS(C)(=O)=O)c2)ncc1C.O=CO [GSK1520489] | 81 |

| SMILES | %Inh [%] |
| --- | --- |
| O=C(Nc1cccc(C(F)(F)F)c1)c1cccc(Oc2ccc3nccn3n2)c1 | 0 |
| COC(=O)Nc1nc2cc(Oc3ccc(NC(=O)Nc4cc(C(F)(F)F)ccc4Cl)cc3)ccc2[nH]1.Cl [GW697465] | 28 |
| CC(C)c1nc(-c2cccc(NS(=O)(=O)c3ccccc3)c2)c(-c2ccnc(Nc3ccc4c(c3)CN(C)CC4)n2)s1 [GSK1649598] | 94.1 |
| CC(=O)Nc1nc2cnc(Nc3cc(NC(=O)c4cccc(CC(C)(C)C#N)c4)ccc3C)nc2s1 | 9 |
| CCn1c(-c2nonc2N)nc2cncc(CNC3CCNCC3)c21.Cl [SB-747651] | 10 |
| CC(C)S(=O)(=O)N1CCN(Cc2ccc3c(c2)nc(NC(=O)c2ccsc2)n3C[C@H](O)c2ccccc2)CC1 [GW635815] | 0 |
| COc1cc2ncn(-c3cc(OCC4CCCCC4)c(C(N)=O)s3)c2cc1OC [GSK204559] | 0 |
| NC(=O)c1ccc(-c2cc3ncnc(SCC(=O)O)c3s2)cc1 | 0 |
| COc1ccc(Nc2nccc(N3CCC(NC(=O)c4cccc(C#N)c4)C3)n2)cc1 (centres unmarked) [GSK1379730] | 0 |
| CCOC(=O)N1CCC(n2cnc(-c3ccc(F)cc3)c2-c2ccnc(N)n2)CC1 [SB-219952] | 23 |
| CCN1CCN(CCCC(=O)Nc2n[nH]c3nc(-c4ccc(O)cc4)c(Br)cc23)CC1 [SB-731579] | 0 |
| CC(=O)c1c(-c2ccncc2)[nH]c(-c2ccncc2)c1C [GW493036] | 23 |
| O=c1[nH]cc(-c2ccc(O)cc2)c2sc(-c3ccncc3)cc12 [GSK1033723] | 0 |
| C[C@@H]1CCN(C(=O)N2CCCC2)C[C@@H]1N(C)c1ncnc2[nH]ccc12 | 0 |
| CCn1c(-c2nonc2N)nc2cncc(Br)c21 [SB-738004] | 0 |
| Cc1n[nH]c2cc(Nc3ccnc(Nc4cccc(CN5CCOCC5)c4)n3)ccc12 [GW682569] | 54 |
| O=C(NOCC1CC1)c1cc(Br)c(F)c(F)c1Nc1ccc(I)cc1Cl | 0 |
| Cn1cc(-c2cccc3c(N)c(C(N)=O)nnc23)cn1 | 0 |
